# Sampled rows, rich in hits. Any-hit rate of the full collection: about 11%.
# IMPase Li cell = IMPase inhibition in cells with lithium potentiation; CHO-M1 cells, IP1 TR-FRET (IP-One), carbachol + lithium; Potency, µM (highest dose often 59.4 µM), most hits filed as inhibitors; hit rate 0.35% among 210,000;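 also: IP1 builds up when IMPase is blocked and the TR-FRET signal falls; nearly all actives have a fitted effect of over 50% in size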
#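 Steps: plate 2000 CHO-M1 cells per well and culture 16–30 h; add compound and lithium; incubate 30 min, 37C; add d2-IP1 tracer and Eu cryptate anti-IP1 antibody in lysis buffer; read after 10 min at room temperature.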
# ALDH1A1 inh = blocks purified human ALDH1A1 activity; Purified ALDH1A1, NADH fluorescence, propionaldehyde substrate; hit rate 7.3% among 220,000; P00352; Potency, µM (titrated, usually from 75.3 µM), actives largely listed as inhibitors; AID 1030; active = well fitted inhibition curve with a large enough effect, not every such curve was filed as active; inconclusive = small, poorly fitted or top-dose-only effect, or another doubt; inactive = no such curve, though single readings can be large or run the other way
# PNC inhibitor = inhibitors of perinucleolar compartment assembly. activity change (PNC), negative = inhibition, % at 10 µM. hit rate 3.1% among 140,000. PC3M PTB-GFP, PNC prevalence imaging, 16 h; hits give low values;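 active = readout at or below -70, meaning at least 70% loss of cells showing the perinucleolar compartment, a nuclear body marking cancer cells; inconclusive = readout between -30 and a set limit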
#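 Compounds are pinned in duplicate onto adhered PC3M cells stably expressing GFP-tagged PTB and incubated 16 h at 37 C. Cells are then fixed, nuclei stained with Hoechst, and PNC-positive cells counted.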
# HPGD inh = blocks human HPGD enzyme activity | purified HPGD, NADH fluorescence kinetic, PGE2 substrate | hit rate 4.3% among 150,000 | Potency, µM, hits mostly inhibitors | P15428 | AID 894; active = well fitted inhibition curve with a large enough effect, not every such curve was filed as active; inconclusive = small, poorly fitted or top-dose-only effect, or another doubt; inactive = no such curve, though single readings can be large or run the other way
# Target sequence (P15428 whole entry, looked up): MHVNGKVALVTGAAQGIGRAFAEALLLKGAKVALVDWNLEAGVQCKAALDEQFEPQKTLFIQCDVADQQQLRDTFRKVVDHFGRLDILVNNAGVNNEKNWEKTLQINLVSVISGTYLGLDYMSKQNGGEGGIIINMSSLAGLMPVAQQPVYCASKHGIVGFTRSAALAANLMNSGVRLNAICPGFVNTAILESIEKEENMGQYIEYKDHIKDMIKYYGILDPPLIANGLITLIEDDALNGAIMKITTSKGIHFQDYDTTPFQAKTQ
#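 20 nM HPGD preincubated 15 min at room temperature with compound in 50 mM Tris-HCl pH 8, 0.01% Tween 20. Started with 1 mM NAD+ and 30 uM prostaglandin E2; NADH fluorescence (360/450 nm) read 5 times over 30-s intervals, last minus first.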
# NPSR antag = neuropeptide S receptor (human) antagonism, cAMP. Q6W5P4. CHO-NPSR cells, cAMP TR-FRET, antagonist mode. Potency, µM (highest dose often 38.3 µM), most hits filed as inhibitors. hit rate 1% among 220,000; also: nearly all actives have a fitted effect of over 50% in size
# Target sequence (Q6W5P4 whole entry, looked up): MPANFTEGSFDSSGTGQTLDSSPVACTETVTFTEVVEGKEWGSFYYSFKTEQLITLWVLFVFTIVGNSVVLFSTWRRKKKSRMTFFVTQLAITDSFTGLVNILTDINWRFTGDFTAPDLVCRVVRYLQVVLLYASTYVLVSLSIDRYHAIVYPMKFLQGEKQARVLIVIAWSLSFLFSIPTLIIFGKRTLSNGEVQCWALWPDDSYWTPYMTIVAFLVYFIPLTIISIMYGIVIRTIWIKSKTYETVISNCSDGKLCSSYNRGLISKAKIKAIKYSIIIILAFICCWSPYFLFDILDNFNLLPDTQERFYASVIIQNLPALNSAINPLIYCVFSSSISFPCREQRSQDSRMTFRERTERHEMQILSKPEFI
# IMPase cell inh = IMPase inhibition in cells. CHO-M1 cells, IP1 accumulation, HTRF TR-FRET ratio. inhibition (IP1 accumulation), % at 46.1 µM. 120,000 tested, under 10 active. AID 901; active = well fitted curve in the direction sought with a large enough effect in the signal ratio, not every such curve was filed as active; inconclusive = small, poorly fitted or top-dose-only effect, or a change in a side signal; inactive = no such curve, though single readings can be large or run the other way; the % refers to the signal ratio;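 also: cells stimulated with carbachol in lithium chloride buffer; higher means more IMPase inhibition seen as more IP1 and lower FRET ratio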
#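 Carbachol-driven Gq signalling in CHO-M1 cells (2000/well) generates IP1. Compounds that block IMPase raise IP1 and so reduce the FRET signal from Eu-anti-IP1 and d2-IP1 after a 10 min room-temperature lysis.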
# Numbers stand for hits; - = inactive; ? = inconclusive; . = no result given; ! = not active in a repeat; [ ] = another dose, or the depositor's remark. Unless noted, calls follow the shape of the dose curve; as a rule, active = well fitted curve in the direction sought with a large enough effect; inconclusive = small, poorly fitted or top-dose-only effect, or another doubt; inactive = no such curve, though single readings can be large; an effect the other way counts as inactive or inconclusive.
SMILES,IMPase Li cell,ALDH1A1 inh,PNC inhibitor,HPGD inh,NPSR antag,IMPase cell inh
COc1ccc(C2=NO[C@@H]3C(=O)N(c4ccc(C)cc4C)C(=O)[C@H]23)cc1OC,-,22µM,-,-,-,-
O=C1CC(c2ccccc2)CCc2sccc2N1 (configuration not stated),-,-,-,25µM,-,-
CN(CCC#N)C(=O)COC(=O)c1ccc(Cl)c(S(N)(=O)=O)c1,-,-,?,-,-,-[1.84 µM]
NS(=O)(=O)c1ccc(NNC(=O)c2ccccc2)cc1,.,.,.,.,-,.
O=C(NCc1nnc(SCC(=O)N2CCC(Cc3ccccc3)CC2)o1)c1ccccc1F,-,8.9µM,-,-,-,-
COc1ccccc1N1CCN(C(=O)CSc2nc3ccccc3o2)CC1,-,8.91µM,-81.9,-,-,-
NNC(=O)c1sccc1OCc1cccc(C(F)(F)F)c1,-,?,.,.,-,.
Cc1ccc2cc(C=C(C#N)C#N)c(N3CCCCC3)nc2c1,-,7.9µM,-,-,?,-
CCOC(=O)CSc1ccc2nnc(-c3cccnc3)n2n1,-,?,?,?,-,-
CC(C)NC(=O)CC(c1ccccc1)c1cc(Br)ccc1O (configuration not stated),-,-,?,25µM,-,-
Cc1ccccc1CN(c1ccc(C(=O)Nc2ccccc2C(=O)NCc2ccco2)cc1)S(C)(=O)=O,-,?,?,?,-,-
COc1ccc(S(=O)(=O)N2CCN(CC(=O)Nc3cc(OC)cc(OC)c3)CC2)cc1,-,?,-,-,-,-
Oc1cc2c(cc1C(c1ccc(Cl)c(Cl)c1)N1CCCC1)OCO2 (configuration not stated),-,0.794µM,.,.,-,.
COc1ccc(C(=O)c2ccccc2)c(O)c1,-,32µM!,-,16µM!,-,-
Cc1cccc(NC(=O)c2nc(-c3ccccc3)n(-c3ccccc3)n2)c1C,-,31.6µM,-,-,?,-
O=C(Nc1ccc(F)cc1F)Nc1sccc1-c1nc2ccccc2s1,.,.,.,.,-,.
O=C(NNS(=O)(=O)c1ccccc1[N+](=O)[O-])c1ccccc1[N+](=O)[O-],-,-,-,-,-,.
O=C1c2ccccc2C(=O)N1CSc1nnnn1-c1ccccc1,-,?,-,-,-,-
COc1cc2c(cc1OC)C(C)N(C(=O)Cn1ncc3c1-c1ccccc1OC3)CC2 (configuration not stated),-,-,-,-,-,-
O=C(NCc1ccccn1)Nc1ccc(Cl)c(Cl)c1,-,-,-84.3,-,-,-
O=C(NC1CCCCCCC1)c1cc(COc2ccc3ncccc3c2)on1,-,?,.,.,-,.
COc1cc2c(cc1OC)-c1c(oc3cc(O)cc(O)c3c1=O)CO2,-,-,.,-,.,.
Cc1ccc(-n2c(=O)c(C#N)cc3c(=O)n4cccc(C)c4nc32)cc1,10µM,?,-,?,-,-
O=C1NC(=S)S/C1=C/c1ccc(N2CCOCC2)o1,-,-,-,7.9µM,13µM,.
COC(=O)c1ccc(N2C(=O)CC(N(C)CCc3ccc(OC)c(OC)c3)C2=O)cc1 (configuration not stated),-,3.5µM,-119,-,-,-
SMILES,IMPase Li cell,ALDH1A1 inh,PNC inhibitor,HPGD inh,NPSR antag,IMPase cell inh
N#CCC(=N)N1CCN(c2ccc(F)cc2)CC1,-,11µM,.,.,-,.
CC(=O)NCC(=O)OCC(=O)Nc1ccc(C(C)=O)cc1,-,22µM,-,?,-,-
CC(=O)N(C)c1ccc(NC(=O)c2ccccc2C(=O)O)cc1,-,?,-117,-,-,-
Cc1nc([N+](=O)[O-])c(SCC(N)=O)n1Cc1ccccc1,-,?,.,.,-,.
O=C1CCCN1CN1CCCCC1,-,-,-,-,-,-
Cc1ccc(CSc2nnc(-c3ccc4c(c3)OCO4)o2)cc1,-,-,-,-,-,-
O=C1CC(N2CCCCCC2)C(=O)N1c1ccc(F)cc1 (configuration not stated),-,13µM,.,.,-,.
O=C(c1cccs1)N1CCc2c([nH]c3ccccc23)C1c1ccccn1 (configuration not stated),-,-,.,.,?,.
CC(C)(C)c1ccc(-n2nc(C#N)c(Cl)cc2=O)cc1,-,13µM,.,.,-,.
O=C(Cc1cccs1)NNC(=S)NC(=O)c1ccccc1,-,?,-,-,-,.
COc1cccc(C(=O)/C=C/c2ccc(SC)cc2)c1,-,16µM,-,-,-,-
C/C(=N\NC(=O)CSc1nc2ccccc2o1)c1cccc(O)c1,.,.,.,.,-,.
COc1ccc(C(c2nnnn2CC2CCCO2)N2CCC(C(N)=O)CC2)cc1 (configuration not stated),-,-,-,-,-,-
O=C1NN(c2ccc(F)cc2)C(=O)/C1=C/c1cccs1,-,25µM,.,.,-,.
CCC(=NCCc1ccccc1)C1=C(O)CCC1=O,-,-,-,-,-,-
COC(=O)c1ccccc1NC(=O)/C=C/C(=O)O,-,-,-84,-,-,.
CC1(C)CC(=NNC(=O)c2n[nH]c3c2CCC3)CC(C)(C)N1,-,?,.,.,-,.
O=C(NCc1ccco1)c1cc2nc(-c3ccc4c(c3)OCO4)cc(C(F)(F)F)n2n1,-,?,?,?,-,-
CC1=C(Sc2nc3ccccc3[nH]2)C(=O)NC(C)(C)C1,-,-,-,-,-,-
COCCn1c(=O)c(-c2ccc(OC)cc2)nc2cnc(OCc3ccccc3)nc21,-,?,.,.,.,.
CCOc1ccccc1N1CCN(CC(=O)Nc2cc(C)on2)CC1,-,-,.,.,-,.
N#CC(C(=O)OC1CCCCC1)c1nc2ccccc2nc1N1CCOCC1 (configuration not stated),-,-,-,-,?,-
O=C(NCCOC(=O)C1COc2ccccc2O1)C1COc2ccccc2O1 (configuration not stated),-,-,-,-,-,-
NNC(=O)c1cc(-c2ccc(O)cc2)nc2ccc(Br)cc12,.,14µM,.,.,-,.
Fc1ccc(-c2n[nH]c(=S)n2-c2ccc3c(c2)OCCO3)cc1,-,-,.,.,-,.
O=C(CSc1nnc(CNC(=O)c2ccccc2F)o1)Nc1ccc2c(c1)OCO2,-,?,.,.,-,.
